# Test results from the supplement of paper PMC12282887.
# ± gives the standard deviation of the averaged measurements.
# Assays:
# Test in all cases: promoter activity interaction Z-score (Lux/OD deviation from empty-vector control); higher = stronger promoter induction by the compound
# [1] = test system: E. coli BW25113 acrABp lux reporter
# Outline: (§1)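 E. coli BW25113 (wild type or marA, soxS or rob deletion) carrying low-copy luxCDABE promoter reporters grew in 40 µl LB Lennox in 384-well plates at 37°C. Each compound was tested at four 1:2 dilutions in biological duplicates. OD600 and luminescence were read every 30 min for 12 h. Areas were taken over 0–8 h (wild type) or 1–9 h (mutants), and wells below 10% of median growth area were removed. The score is the Z-transformed residual of growth-normalised luminescence fitted against the empty-vector control.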
# [2] = test system: E. coli BW25113 micFp lux reporter
# Outline: as §1
# [3] = test system: E. coli BW25113 ompFp lux reporter
# Outline: as §1
# [4] = test system: E. coli BW25113 robp lux reporter
# Outline: as §1
# [5] = test system: E. coli BW25113 soxSp lux reporter
# Outline: as §1
# [6] = test system: E. coli BW25113 tolCp lux reporter
# Outline: as §1
# [7] = 6.9 µg/ml, genetic background: wild type
# [8] = 6.9 µg/ml, genetic background: ΔmarA
# [9] = 6.9 µg/ml, genetic background: Δrob
# [10] = 6.9 µg/ml, genetic background: ΔsoxS
# [11] = 13.8 µg/ml, genetic background: wild type
# [12] = 13.8 µg/ml, genetic background: ΔmarA
# [13] = 13.8 µg/ml, genetic background: Δrob
# [14] = 13.8 µg/ml, genetic background: ΔsoxS
# [15] = 27.5 µg/ml, genetic background: wild type
# [16] = 27.5 µg/ml, genetic background: ΔmarA
# [17] = 27.5 µg/ml, genetic background: Δrob
# [18] = 27.5 µg/ml, genetic background: ΔsoxS
# [19] = 55 µg/ml, genetic background: wild type
# [20] = 55 µg/ml, genetic background: ΔmarA
# [21] = 55 µg/ml, genetic background: Δrob
# [22] = 55 µg/ml, genetic background: ΔsoxS
smiles,measurement,setting,value
CCCC(=O)O [Butyrate],promoter activity interaction Z-score,[1]; [7],-0.186 ± 0.091
same,promoter activity interaction Z-score,[1]; [8],-0.105 ± 0.089
same,promoter activity interaction Z-score,[1]; [9],-0.0421 ± 0.058
same,promoter activity interaction Z-score,[1]; [10],0.455 ± 0.31
same,promoter activity interaction Z-score,[1]; [11],0.0203 ± 0.11
same,promoter activity interaction Z-score,[1]; [12],0.0848 ± 0.57
same,promoter activity interaction Z-score,[1]; [13],0.344 ± 0.08
same,promoter activity interaction Z-score,[1]; [14],-0.00445 ± 0.01
same,promoter activity interaction Z-score,[1]; [15],-0.32 ± 0.15
same,promoter activity interaction Z-score,[1]; [16],0.724 ± 0.18
same,promoter activity interaction Z-score,[1]; [17],-0.04 ± 0.27
same,promoter activity interaction Z-score,[1]; [18],0.471 ± 0.41
same,promoter activity interaction Z-score,[1]; [19],0.0224 ± 0.013
same,promoter activity interaction Z-score,[1]; [20],0.369 ± 0.73
same,promoter activity interaction Z-score,[1]; [21],0.3 ± 0.086
same,promoter activity interaction Z-score,[1]; [22],0.561 ± 1.1
same,promoter activity interaction Z-score,[2]; [7],-0.053 ± 0.54
same,promoter activity interaction Z-score,[2]; [8],-0.02 ± 0.084
same,promoter activity interaction Z-score,[2]; [9],0.0084 ± 0.082
same,promoter activity interaction Z-score,[2]; [10],-0.0289 ± 0.27
same,promoter activity interaction Z-score,[2]; [11],0.0525 ± 0.25
same,promoter activity interaction Z-score,[2]; [12],0.104 ± 0.01
same,promoter activity interaction Z-score,[2]; [13],-0.131 ± 0.024
same,promoter activity interaction Z-score,[2]; [14],0.104 ± 0.51
same,promoter activity interaction Z-score,[2]; [15],-0.317 ± 0.084
same,promoter activity interaction Z-score,[2]; [16],0.0463 ± 0.13
same,promoter activity interaction Z-score,[2]; [17],-0.0949 ± 0.063
same,promoter activity interaction Z-score,[2]; [18],0.336 ± 0.088
same,promoter activity interaction Z-score,[2]; [19],-0.235 ± 0.24
same,promoter activity interaction Z-score,[2]; [20],-0.118 ± 0.0028
same,promoter activity interaction Z-score,[2]; [21],-0.0628 ± 0.18
same,promoter activity interaction Z-score,[2]; [22],-0.082 ± 0.078
same,promoter activity interaction Z-score,[3]; [7],-0.311 ± 0.047
same,promoter activity interaction Z-score,[3]; [8],-0.076 ± 0.29
same,promoter activity interaction Z-score,[3]; [9],0.0244 ± 0.24
same,promoter activity interaction Z-score,[3]; [10],-0.0786 ± 0.12
same,promoter activity interaction Z-score,[3]; [11],-0.231 ± 0.022
same,promoter activity interaction Z-score,[3]; [12],0.259 ± 0.068
same,promoter activity interaction Z-score,[3]; [13],0.303 ± 0.041
same,promoter activity interaction Z-score,[3]; [14],0.34 ± 0.31
same,promoter activity interaction Z-score,[3]; [15],-0.53 ± 0.22
same,promoter activity interaction Z-score,[3]; [16],-0.0799 ± 0.19
same,promoter activity interaction Z-score,[3]; [17],0.0179 ± 0.31
same,promoter activity interaction Z-score,[3]; [18],0.623 ± 0.35
same,promoter activity interaction Z-score,[3]; [19],0.0627 ± 0.12
same,promoter activity interaction Z-score,[3]; [20],0.515 ± 0.0087
same,promoter activity interaction Z-score,[3]; [21],0.664 ± 0.45
same,promoter activity interaction Z-score,[3]; [22],0.842 ± 0.3
same,promoter activity interaction Z-score,[4]; [7],0.406 ± 0.012
same,promoter activity interaction Z-score,[4]; [8],-0.648 ± 0.21
same,promoter activity interaction Z-score,[4]; [9],0.484 ± 0.27
same,promoter activity interaction Z-score,[4]; [10],0.116 ± 0.23
same,promoter activity interaction Z-score,[4]; [11],0.00618 ± 0.49
same,promoter activity interaction Z-score,[4]; [12],0.268 ± 0.098
same,promoter activity interaction Z-score,[4]; [13],0.377 ± 0.92
same,promoter activity interaction Z-score,[4]; [14],0.84 ± 0.41
same,promoter activity interaction Z-score,[4]; [15],-0.708 ± 0.16
same,promoter activity interaction Z-score,[4]; [16],-0.0714 ± 0.84
same,promoter activity interaction Z-score,[4]; [17],-0.162 ± 0.23
same,promoter activity interaction Z-score,[4]; [18],0.234 ± 0.13
same,promoter activity interaction Z-score,[4]; [19],0.0368 ± 0.57
same,promoter activity interaction Z-score,[4]; [20],-0.0155 ± 0.33
same,promoter activity interaction Z-score,[4]; [21],0.391 ± 0.82
same,promoter activity interaction Z-score,[4]; [22],0.993 ± 0.59
same,promoter activity interaction Z-score,[5]; [7],0.0135 ± 0.086
same,promoter activity interaction Z-score,[5]; [8],0.215 ± 0.14
same,promoter activity interaction Z-score,[5]; [9],0.301 ± 0.047
same,promoter activity interaction Z-score,[5]; [10],0.31 ± 0.33
same,promoter activity interaction Z-score,[5]; [11],0.0512 ± 0.26
same,promoter activity interaction Z-score,[5]; [12],0.372 ± 0.21
same,promoter activity interaction Z-score,[5]; [13],0.172 ± 0.11
same,promoter activity interaction Z-score,[5]; [14],0.159 ± 0.19
same,promoter activity interaction Z-score,[5]; [15],0.00814 ± 0.044
same,promoter activity interaction Z-score,[5]; [16],0.223 ± 0.09
same,promoter activity interaction Z-score,[5]; [17],0.122 ± 0.097
same,promoter activity interaction Z-score,[5]; [18],0.33 ± 0.46
same,promoter activity interaction Z-score,[5]; [19],-0.104 ± 0.11
same,promoter activity interaction Z-score,[5]; [20],0.322 ± 0.006
same,promoter activity interaction Z-score,[5]; [21],0.0248 ± 0.034
same,promoter activity interaction Z-score,[5]; [22],0.334 ± 0.73
same,promoter activity interaction Z-score,[6]; [7],-0.319 ± 1.1
same,promoter activity interaction Z-score,[6]; [8],-0.0114 ± 0.66
same,promoter activity interaction Z-score,[6]; [9],-0.444 ± 0.1
same,promoter activity interaction Z-score,[6]; [10],-0.376 ± 0.46
same,promoter activity interaction Z-score,[6]; [11],-0.518 ± 0.94
same,promoter activity interaction Z-score,[6]; [12],-0.427 ± 0.69
same,promoter activity interaction Z-score,[6]; [13],0.207 ± 1
same,promoter activity interaction Z-score,[6]; [14],0.311 ± 0.35
same,promoter activity interaction Z-score,[6]; [15],-1.01 ± 0.066
same,promoter activity interaction Z-score,[6]; [16],0.539 ± 0.083
same,promoter activity interaction Z-score,[6]; [17],0.18 ± 0.021
same,promoter activity interaction Z-score,[6]; [18],0.0693 ± 0.34
same,promoter activity interaction Z-score,[6]; [19],0.0415 ± 0.077
same,promoter activity interaction Z-score,[6]; [20],0.218 ± 0.98
same,promoter activity interaction Z-score,[6]; [21],-0.252 ± 0.71
same,promoter activity interaction Z-score,[6]; [22],0.709 ± 0.36
